In PubChem BioAssay (NCI) one finds growth data, which are given here for eight molecules.

About 83,000 compounds went through this panel and 20% of them were active in at least one assay; those are over-represented in the sample as a whole.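 Compound tested at a single concentration for 48 hours in 96-well plates; a percent growth value below 10 was scored as active.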 Values without a mark were called inactive. Active and inactive are the calls of the source.

Some test systems named below: NCI-H23 lung; NCI-H322M lung; HOP-62 NSCLC; NCI-H460 lung; HOP-92 NSCLC; NCI-H522 lung; A549/ATCC NSCLC; 786-0 renal; COLO 205 colon; DU-145 prostate; K-562 leukemia; MALME-3M melanoma; MDA-MB-231 breast; RXF 393 renal; SF-268 CNS; SF-295 CNS; SF-539 CNS; UACC-257 melanoma; M14 melanoma.
What all share (test): NCI-60 one-dose screen, 48 h (100 = growth as untreated, 0 = no growth, -100 = all killed)
Common to all, as to conditions: 10 µM unless noted

On to `COc1ccc2nc(NC(=O)c3cccnc3Nc3ccc(S(N)(=O)=O)cc3)sc2c1`, for which the growth in the test with NCI-H23 lung was 105%; with NCI-H322M lung, 89.8%; with HOP-62 NSCLC, 109%; in the test with NCI-H460 lung, 98.9%; in the test on HOP-92 NSCLC, 84.9%; with NCI-H522 lung, 95.5%. Also, the growth in the test on A549/ATCC NSCLC is 93.5%; in the test on 786-0 renal, 78.3%; with COLO 205 colon it was 159%; in the test on DU-145 prostate, 105%; in the test on K-562 leukemia it was 70.9%; with MALME-3M melanoma it was 103%. Further, the growth is 106% with MDA-MB-231 breast; 113% in the test with RXF 393 renal; 82.6% with SF-268 CNS; 92.8% in the test on SF-295 CNS; 100% with SF-539 CNS; 113% in the test with UACC-257 melanoma. Besides, the growth in the test on M14 melanoma was 113%.
For the molecule `c1ccc(-c2nc3nonc3nc2-c2ccccc2)cc1`, the growth in the test with NCI-H23 lung was 52.4%; in the test on NCI-H322M lung, 81.7%; with HOP-62 NSCLC it was 79%; with NCI-H460 lung, 62.8%; with HOP-92 NSCLC it was 78%; in the test on NCI-H522 lung, 49.2%. Further, the growth in the test with A549/ATCC NSCLC is 76.7%; in the test with 786-0 renal, 73.8%; in the test on COLO 205 colon it was 82.6%; in the test with DU-145 prostate it was 68.2%; in the test with K-562 leukemia it was 52.4%; in the test on MALME-3M melanoma, 55.4%. Further, the growth is 43.9% in the test with MDA-MB-231 breast; 51.1% with RXF 393 renal; 62.9% in the test with SF-268 CNS; 72.3% with SF-295 CNS; 79.1% in the test with SF-539 CNS; 63.3% with UACC-257 melanoma. Besides, the growth in the test with M14 melanoma was 84.9%.
In the case of `NC[C@@H]1O[C@H](O[C@@H]2[C@@H](CO)OC(O[C@@H]3[C@@H](O)[C@H](N)C[C@H](N)[C@H]3OC3O[C@H](CN)[C@@H](O)[C@H](O)[C@H]3N)[C@@H]2O)[C@H](N)[C@@H](O)[C@@H]1O` (stereo not given in full), the growth is 100% in the test with NCI-H23 lung; 120% in the test on NCI-H322M lung; 115% with HOP-62 NSCLC; 105% in the test on NCI-H460 lung; 125% with HOP-92 NSCLC; 111% in the test on NCI-H522 lung. In addition, the growth is 105% in the test on A549/ATCC NSCLC; 101% in the test with 786-0 renal; 115% in the test on COLO 205 colon; 112% with DU-145 prostate; 113% in the test on K-562 leukemia; 105% in the test with MALME-3M melanoma. For the same molecule, the growth in the test with MDA-MB-231 breast is 104%; with RXF 393 renal, 114%; in the test with SF-268 CNS, 113%; with SF-295 CNS it was 107%; in the test with SF-539 CNS it was 89.3%; with UACC-257 melanoma, 106%. In addition, the growth in the test on M14 melanoma was 104%.
Regarding `c1cc(NCCc2ccncc2)nc(-n2cnc3ccccc32)c1`, the growth in the test on NCI-H23 lung was 95.3%; in the test on NCI-H322M lung, 81.4%; in the test with HOP-62 NSCLC it was 90.7%; with NCI-H460 lung it was 79%; in the test with HOP-92 NSCLC, 93%; in the test with NCI-H522 lung, 78.8%. For the same molecule, the growth with A549/ATCC NSCLC is 78.8%; with 786-0 renal, 92%; in the test with COLO 205 colon it was 123%; in the test with DU-145 prostate it was 85.7%; in the test with K-562 leukemia, 88.6%; in the test on MALME-3M melanoma, 103%. For the same molecule, the growth is 98.2% in the test on MDA-MB-231 breast; 82.7% with RXF 393 renal; 82.3% in the test with SF-268 CNS; 105% with SF-295 CNS; 90.3% in the test with SF-539 CNS; 93.8% in the test on UACC-257 melanoma. The growth in the test on M14 melanoma is 94%.
As for `CNc1ccc(Nc2cccc(C)c2)c2c1C(=O)c1ccccc1C2=O`, the growth in the test with NCI-H23 lung is 89.9%; in the test with NCI-H322M lung, 82.1%; in the test with HOP-62 NSCLC, 102%; in the test on NCI-H460 lung, 87.6%; in the test with HOP-92 NSCLC, 28.9%; in the test with NCI-H522 lung, 75.9%. For the same molecule, the growth in the test on A549/ATCC NSCLC is 97.7%; with 786-0 renal, 100%; with COLO 205 colon, 105%; in the test with DU-145 prostate it was 85%; in the test with K-562 leukemia it was 92.7%; in the test on MALME-3M melanoma, 147%. The growth in the test on MDA-MB-231 breast was 96.1%; in the test with RXF 393 renal, 93.4%; in the test on SF-268 CNS it was 87.5%; in the test with SF-295 CNS, 146%; in the test with SF-539 CNS it was 99%; with UACC-257 melanoma, 107%. Besides, in the test on M14 melanoma, the growth was 122%.
Regarding `COc1cc(C)c(Cc2cnc(N)nc2N)cc1OC`, the growth in the test with NCI-H23 lung is 101%; with NCI-H322M lung, 103%; with HOP-62 NSCLC, 97.1%; in the test on NCI-H460 lung, 111%; in the test on HOP-92 NSCLC, 88.9%; in the test on NCI-H522 lung, 95.9%. Further, the growth in the test on A549/ATCC NSCLC is 103%; in the test on 786-0 renal, 103%; in the test with COLO 205 colon, 117%; in the test on DU-145 prostate it was 120%; in the test with K-562 leukemia, 110%; in the test on MALME-3M melanoma it was 99.3%. Further, the growth is 109% with MDA-MB-231 breast; 123% with RXF 393 renal; 108% in the test with SF-268 CNS; 103% with SF-295 CNS; 98.6% in the test on SF-539 CNS; 111% with UACC-257 melanoma. The growth in the test on M14 melanoma was 105%.
`NCCCNc1nc2ccc(Cl)cc2c2c(=O)c3cc(F)ccc3sc12`: the growth is 82.9% in the test with NCI-H23 lung; 74.9% with NCI-H322M lung; 81.9% in the test on HOP-62 NSCLC; -68.8% (active) in the test on NCI-H460 lung; 30.3% with HOP-92 NSCLC; 62.4% in the test with NCI-H522 lung. For the same molecule, the growth in the test on 786-0 renal was 72.7%; in the test with DU-145 prostate, 24.4%; in the test on K-562 leukemia, -38.7% (active); in the test with MALME-3M melanoma, 103%; in the test on MDA-MB-231 breast it was 3.44% (active); with RXF 393 renal, 62.3%. For the same molecule, the growth with SF-268 CNS is 53.2%; in the test on SF-295 CNS, 103%; in the test on SF-539 CNS, 70.7%; in the test on UACC-257 melanoma, 98.3%; in the test on M14 melanoma it was 55%.
Regarding `[O-][n+]1c2ccccc2[n+]([O-])c2c3ccccc3[nH]c21`, the growth is 71.5% with NCI-H23 lung; 66.9% in the test with NCI-H322M lung; 26.2% in the test with HOP-62 NSCLC; 5.29% (active) with NCI-H460 lung; 66.5% with HOP-92 NSCLC; 57.5% in the test with NCI-H522 lung. For the same molecule, the growth was 30.6% in the test on A549/ATCC NSCLC; 71% in the test on 786-0 renal; 69.8% in the test with COLO 205 colon; 72.6% in the test on DU-145 prostate; 87.7% in the test on K-562 leukemia; 110% in the test with MALME-3M melanoma. Moreover, the growth with MDA-MB-231 breast was 75.9%; in the test with RXF 393 renal, 99.6%; with SF-268 CNS, 109%; in the test on SF-295 CNS, 69.7%; in the test on SF-539 CNS it was 91.4%; with UACC-257 melanoma, -31.3% (active). Also, the growth with M14 melanoma was 98.5%.
